# Screens as filed in PubChem BioAssay.
# Rows were chosen to be rich in hits. Some 3% of all compounds tested hit in one or more screens of this group.
# KCNH2 3.1 block: qHTS for Inhibitors of KCHN2 3.1: Mutant qHTS; activity change, % (tested at about 1.8 µM); U2OS KCNH2 3.1, thallium flux FluxOr; hits give low values; Potassium voltage-gated channel subfamily H member 2, brain isoform KCNH2 3.1 (human); 0.95% of 340,000 active;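 active = maximum activity change below -70%; inconclusive = maximum activity change from -70% to -50%; inactive = maximum activity change above -50%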;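 note: thallium influx rate constant from kinetic fluorescence after stimulation buffer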
#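 Steps: virus added to U2OS suspension (4 h, RT, dark); medium with 10% FBS added, cells plated, 37 C overnight; FluxOr/Red40 loading buffer 45 min RT; stimulation buffer, 2 min kinetic read; rate constant normalized.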
# ALOX12 inh: Primary qHTS assay for inhibitors of human arachidonate 12S-lipoxygenase (ALOX12): Round 2 | Polyunsaturated fatty acid lipoxygenase ALOX12 (Homo sapiens), P18054 | purified 12hLO, xylenol orange hydroperoxide absorbance | Potency, µM (doses to about 108 µM), most hits filed as inhibitors | 1.1% of 580,000 active | AID 1671190, 2021; active = well fitted inhibition curve with a large enough effect; inconclusive = small, poorly fitted or top-dose-only effect, or another doubt; inactive = no such curve, though single readings can be large or run the other way
#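 Purified human 12hLO at 150 nM in 25 mM Hepes, 0.01% Triton X-100, pH 7.0, preincubated 15 min at room temperature with compound. Reaction started with 40 uM arachidonic acid, 30 min at room temperature. Hydroperoxide measured by Fe-xylenol orange, 573/405 nm absorbance ratio.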
# LDHA inh: qHTS assay for inhibitors of human lactate dehydrogenase | L-lactate dehydrogenase A chain (Homo sapiens), P00338 | purified LDHA, NADH/diaphorase-resazurin fluorescence; hits give low values | 0.15% of 480,000 active | activity change, % (values are at about 110 or 230 µM); in the data active = activity change below about -30%; inconclusive = mostly about -25% to -30%
#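 LDH5 2 nM; NADH 0.06 mM, pyruvate 0.2 mM; 200 mM Tris pH 7.4, EDTA, Tween-20; 5 min RT. Detection: diaphorase 0.133 mg/mL + resazurin 37 µM, fluorescence ex540/em590 at 0 and 20 min; normalized to enzyme-free and DMSO wells.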
# BCR signal inh: qHTS Assay to Find Inhibitors of Chronic Active B-Cell Receptor Signaling | AID 493014, 2011 | Potency, µM (top dose mostly 46.1 µM), most hits filed as inhibitors | 0.05% of 340,000 active | ABC-DLBCL IkBa-CBG/CBR reporter, luminescence ratio, 4 h; active = well fitted inhibition curve with a large enough effect in the signal ratio, with a control signal flat, not every such curve was filed as active; inconclusive = small, poorly fitted or top-dose-only effect, or effect the other way, or a change in a side signal; the % refers to the signal ratio
#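 Concentration-response series (up to 46 uM) were applied to TMD8 dual-reporter cells for 4 h at 37C with doxycycline. Green/red ratio, after filter-overlap correction, defined %Activity; red signal alone was normalised to basal cells and zero luminescence.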
# ClpP mod: qHTS Assay for Activators of ClpP. purified B. subtilis ClpP, FRET peptide cleavage, 20 min. 1.9% of 340,000 active. Potency, µM (titrated, usually from 57.5 µM); active = well fitted falling curve with a large enough effect; inconclusive = small, poorly fitted or top-dose-only effect; inactive = no such curve, though single readings can be large or run the other way; note: the source files actives as falling curves though it sought activators and does not explain the sign; nearly all actives have a fitted effect of over 65% in size
#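 ClpP 10 microg/mL final, pH 8 Tris/KCl buffer with BSA, glycerol, Tween-20; compound pinned in; FRET-FV substrate; RT 20 min; Ex320/Em430; ΔFRET vs ADEP 5.8 microM, DMSO, no enzyme.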
# hERG WT inh: qHTS for Inhibitors of KCHN2 3.1: Wildtype qHTS; Voltage-gated inwardly rectifying potassium channel KCNH2 (Homo sapiens), Q12809; U2OS, BacMam KCNH2, thallium flux FluxOr; hits give low values; activity change, % at 1.84 µM; 0.37% of 340,000 active; AID 720551, 2013;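 active = maximum activity change below -70%; inconclusive = maximum activity change between -70% and -50%; inactive = maximum activity change above -50%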
# Target sequence (Q12809 whole entry, looked up): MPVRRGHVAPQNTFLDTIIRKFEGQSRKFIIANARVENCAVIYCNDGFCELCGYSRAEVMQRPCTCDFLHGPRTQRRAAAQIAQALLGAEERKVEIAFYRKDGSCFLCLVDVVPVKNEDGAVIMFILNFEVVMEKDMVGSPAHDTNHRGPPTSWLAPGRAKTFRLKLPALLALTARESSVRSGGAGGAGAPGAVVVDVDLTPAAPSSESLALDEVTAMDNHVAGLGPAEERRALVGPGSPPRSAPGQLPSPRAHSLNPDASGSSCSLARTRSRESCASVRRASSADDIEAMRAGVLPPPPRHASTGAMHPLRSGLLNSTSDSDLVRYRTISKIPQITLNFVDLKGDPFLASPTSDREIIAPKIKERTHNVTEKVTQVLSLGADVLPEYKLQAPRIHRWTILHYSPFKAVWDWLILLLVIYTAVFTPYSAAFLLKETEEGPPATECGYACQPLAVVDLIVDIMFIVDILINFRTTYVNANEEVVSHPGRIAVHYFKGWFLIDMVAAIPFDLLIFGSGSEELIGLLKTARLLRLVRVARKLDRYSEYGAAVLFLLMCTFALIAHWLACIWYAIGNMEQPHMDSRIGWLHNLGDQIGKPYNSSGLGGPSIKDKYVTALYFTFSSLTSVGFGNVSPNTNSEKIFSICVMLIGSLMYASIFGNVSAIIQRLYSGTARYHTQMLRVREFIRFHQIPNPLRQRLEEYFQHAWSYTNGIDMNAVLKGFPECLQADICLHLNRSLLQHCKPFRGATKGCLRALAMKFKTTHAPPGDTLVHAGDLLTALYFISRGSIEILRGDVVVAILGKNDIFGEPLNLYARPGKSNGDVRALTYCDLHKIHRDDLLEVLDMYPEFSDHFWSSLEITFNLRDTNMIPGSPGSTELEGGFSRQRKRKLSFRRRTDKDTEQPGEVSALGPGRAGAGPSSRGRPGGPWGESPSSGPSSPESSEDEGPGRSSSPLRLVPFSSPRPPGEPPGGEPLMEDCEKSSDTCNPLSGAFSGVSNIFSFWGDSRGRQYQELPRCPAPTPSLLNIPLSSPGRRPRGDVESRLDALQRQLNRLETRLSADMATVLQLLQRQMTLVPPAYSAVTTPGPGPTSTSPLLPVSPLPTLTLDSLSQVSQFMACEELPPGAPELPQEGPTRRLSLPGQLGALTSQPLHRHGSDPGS
#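 U2OS cells transduced with wild-type KCNH2 virus are loaded with FluxOr dye for 45 min, and thallium flux is measured in kinetic reads before and after stimulation buffer. Rate constants are normalized to DMSO controls.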
# Numbers stand for hits; – = inactive; ? = inconclusive; · = not tested or not shown; [ ] = another dose, or the depositor's remark.
SMILES,KCNH2 3.1 block,ALOX12 inh,LDHA inh,BCR signal inh,ClpP mod,hERG WT inh
COc1ccc(N2C(=O)CN(Cc3ccccc3OC)[C@H]3CS(=O)(=O)C[C@H]32)cc1,·,–,–,·,·,·
CCCCCCCNC(=O)C1(CC2CC(c3ccc(Cl)cc3)=NO2)CCN(C(=O)c2ccccc2)CC1 (stereo not drawn),·,–,–,–,–,·
CCOC(=O)c1[nH]c2ccc(OCC)cc2c1NC(=O)CN1CCCC(C)C1 (stereo not drawn),–,–,–,–,14µM,–
O=C(NCc1ccco1)c1cc(NS(=O)(=O)c2cccc([N+](=O)[O-])c2)ccc1O,-198,?,–,?,·,-152
N#Cc1c(-c2cccc(Br)c2)cc(-c2cccnc2)nc1N,–,–,–,–,32µM,–
C=CCNC(=S)N/N=C(\C)c1ccc(OC)cc1,·,40µM,–,?,·,–
CCc1ccc([S+](=O)([O-])c2nnn3c2nc(NCCCOC)c2ccccc23)cc1,·,–[6.33 µM],·,·,·,·
Cc1cccc(S(=O)(=O)c2c(N)n(/N=C/c3ccccc3)c3nc4ccccc4nc23)c1,–,–,–,–,?,–
COc1ccc(-c2cc(C[C@H]3CNCC[C@H]3CC(=O)Nc3ccccc3)no2)cc1,·,–,·,·,·,·
CCCCc1c(C)c2ccc(OCC(C)=O)cc2oc1=O,–,–,–,?,4µM,–
S=C(NCCc1ccccc1)N1CCCC1,–,–,–,·,–,–
Cc1cc(C)nc(NC2=NCC(=O)N2c2ccc(F)c(Cl)c2)n1,–,–,–,–,–,–
COc1ccccc1CC(=O)Nc1cc2oc3ccccc3c2cc1OC,–,–,–,–,32µM,–
COc1cccc(CN2CCN(Cc3[nH]c4ccccc4c3C)CC2CCO)c1 (stereo not drawn),·,–,–,?,·,–
Clc1ccccc1Nc1nc(NCc2ccccc2)nc2ccsc12,·,?,–,·,–,·
COc1cc(/C=N/c2oc(-c3ccccc3)cc2C#N)ccc1O,–,–,–,–,3.55µM,–
O=C(COCc1nc2ccccc2c(=O)[nH]1)Nc1nc(-c2ccc3c(c2)CCC3)cs1,·,–,-31,·,·,·
CCCC(=O)Nc1nc(-c2c[nH]c3ccccc23)cs1,·,?,–,·,·,·
Cc1cc(NC(=O)CSc2nnc(-c3cccnc3)n2Cc2ccccc2)no1,–,–,–,–,3.2µM,–
CN1CCN(/N=C/c2nc(-c3cccc([N+](=O)[O-])c3)n3ccccc23)CC1,–,–,–,–,–,–
O=C(NC1CCCCCC1)c1nc2ncccn2n1,–,–,–,–,28µM,–
COC(=O)c1ccc(OCc2ccc(C(=O)O)o2)cc1,·,–,–,·,·,·
Cc1c(Cl)cccc1NC(=O)COC(=O)c1cc(=O)c2ccccc2o1,·,?,–,·,·,·
CCc1ccc(N2CCN(CCNC(=O)Nc3ccc(OC)cc3)CC2)cc1,-94.3,?,–,–,–,–
O=C(NC1CCCCC1)C(c1ccc(-c2ccccc2)cc1)n1c(=O)c(-c2ccco2)nc2ccccc21 (stereo not drawn),·,45µM,–,·,–,·
SMILES,KCNH2 3.1 block,ALOX12 inh,LDHA inh,BCR signal inh,ClpP mod,hERG WT inh
S=C(NCCc1ccccc1)Nc1ccc(Cl)cc1,–,?,–,?,–,–
Cc1csc2nc(=O)c3ccccc3n12,–,–,–,–,11µM,–
Nc1ccccc1-c1ccccc1N,·,–,–,?,7.94µM,–
CCOC(=O)c1nn(-c2ccccc2C)c2nc(-c3ccc(Cl)cc3)c(C#N)c(=O)n12,–,–,–,?,31.6µM,–
COc1nccnc1NS(=O)(=O)c1ccc(NC(=S)NC(=O)c2ccccc2F)cc1,–,45µM,–,–,?,–
C=C(C)CNC(=S)N/N=C1\CCCCc2ccccc21,–,35µM,–,?,·,–
COC(=O)C1=CN(C(C)C)C=C(C(=O)OC)C1c1cc2c(cc1Br)OCO2,–,?,–,–,32µM,–
Cn1nc(C(C)(C)C)cc1NC(=O)c1ccc(Cl)c(Cl)c1,·,?,–,·,·,·
N#Cc1cc2cc3c(cc2nc1N1CCOCC1)OCO3,–,–,–,–,32µM,–
COc1cccc(S(=O)(=O)Nc2ccc3c(c2)OCCO3)c1,–,?,–,–,14.1µM,–
Cc1cccc(OC(C)C(=O)Nc2cc(-c3ccccc3)no2)c1C (stereo not drawn),·,–,–,·,·,·
Cc1cccc(-c2nc(CS(=O)CC(=O)N3CCc4ccccc43)c(C)o2)c1 (stereo not drawn),·,?,–,·,·,·
COc1ccc(OCc2nc3c4c(ncn3n2)-c2ccccc2CC42CCCC2)cc1,–,–,–,–,28µM,–
CCc1nc(N2CCC(C)CC2)c2oc3ccccc3c2n1,–,11µM,–,–,32µM,–
CC(C)c1ccc(/C=c2\sc3nc(-c4ccncc4)nn3c2=O)cc1,–,?,–,–,–,–
CCOc1nc(NC(=O)NS(=O)(=O)c2cccc(Cl)c2)nc(-c2ccccc2)n1,–,–,–,–,28.2µM,–
